Experimental findings from PubChem BioAssay are described below.

Experiment [1] in a line: rapamycin-like changes in RPL19A-GFP expression – cell-based, S. cerevisiae, multiplex flow cytometry, primary screen (AID 1862; in the data active = percent of DMSO control GFP below about 86%;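 also: lower values mimic rapamycin by blocking the RPL19A rise seen in DMSO cells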). As to conditions: S. cerevisiae RPL19A-GFP strain, flow cytometry fluorescence, 3 h; at 10 µM; stronger effect = lower value. A general note: A flow cytometer gives signals particle by particle.
Experiment [2] can be described thus: TOR pathway GLN3 branch reporter MEP2-GFP changes – S. cerevisiae, multiplex flow cytometry, primary screen (AID 1867;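 active = GFP response, as percent of the DMSO control, above the screen-wide mean plus 3 SD, about 139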;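 also: median GFP channel fluorescence of barcode-gated MEP2-GFP cells measured by flow cytometry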). As to conditions: S. cerevisiae MEP2-GFP strain, 3 h, at 10 µM, stronger effect = higher value, 100% means same as DMSO wells.
A short description of experiment [3]: TOR pathway RTG branch CIT2 reporter changes – S. cerevisiae, GFP fusion, multiplex flow cytometry, primary screen (AID 1870;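 active = percent response above a set limit, the screen-wide mean plus 3 SD, cut at about 130% in these data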;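 also: barcoded CIT2-GFP strain pooled with four other GFP strains with rapamycin as positive control; median GFP fluorescence per well over plate mean of DMSO wells so 100% = DMSO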). The note with it: S. cerevisiae CIT2-GFP expression, 3 h, at 10 µM, stronger effect = higher value.
The nature of experiment [4]: TOR pathway LAP4-GFP level changes – S. cerevisiae, multiplex flow cytometry, primary screen (AID 1873;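 active = GFP signal, as percent of the solvent control, above the screen mean plus 3 SD, about 149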). As to conditions: S. cerevisiae LAP4-GFP expression, 3 h, at 10 µM, stronger effect = higher value.
Experiment [5] is described as follows: yeast AGP1-GFP level changes, GLN3 branch – cell-based, multiplex flow cytometry, S. cerevisiae, primary screen (AID 1887;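 active = GFP signal above the screen-wide mean plus 3 SD, that is over about 124.5% of the solvent control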;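 also: AGP1-GFP fusion strain of S. cerevisiae within a five-strain barcoded multiplex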). The note with it: 3 h, at 10 µM, stronger effect = higher value.
A short description of experiment [6]: reduced mouse 2C T cell binding to pMHC/ICAM-1 vesicles – MLPCN validation set, flow cytometry, LFA-1/ICAM-1 modulator project, pilot screen (AID 2523;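 active = response below a set limit, under 55% cells CD8-positive and vesicle-bound, and CD8 cells' 90th-percentile brightness under 279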;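 as to vesicle binding response: mean PE anti-B7-1 fluorescence of CD8+ cells relative to row control; 100% = QL9-loaded vesicles with DMSO vehicle in the same plate row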). As to conditions: 2C mouse CD8+ T cells, at 7 µM, stronger effect = lower value; double positive events: measured here: CD8+/vesicle+ event percentage.
Experiment [7] has as its target Integrin beta-1 (Homo sapiens) + Integrin alpha-4 (Homo sapiens) (UniProt P13612+P05556). Description: alpha4beta1 integrin LIBS antibody binding reduction – U937 cells, HUTS-21 mAb, flow cytometry, validation set, VLA-4 allosteric modulator project, pilot screen (AID 2674;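 active = inhibition above 50%, about 3 SD of the validation set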;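 also: antibody binding induced by the VLA-4 ligand LDV present at three times its Kd; 0% = LDV ligand with antibody and no compound and 100% = antibody without LDV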). As to conditions: HUTS-21 LIBS mAb binding, at 6.7 µM, stronger effect = higher value, binding induced by LDV ligand.

A short description of experiment [8]: calorie-restriction mimetic ROS inhibitors, yeast – validation compound set, pilot screen (AID 2706;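 active = superoxide response below 65% of plate, a cut near 3 SD across the whole screen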;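 also: yeast exposed to compound for one week at 30 degrees C before staining; 100% = mean of all compound wells on the same plate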). The note with it: S. cerevisiae aging, superoxide DHE fluorescence; at 10 µM; stronger effect = lower value.
In experiment [9] the target is Beta-adrenergic receptor kinase 1 (Homo sapiens) (UniProt P25098). The experiment in a line: GRK2 binders displacing RNA aptamer, biochemical, validation, human GRK2, bead flow cytometry (AID 488806;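 active = aptamer binding inhibition above 30%, about 3 SD of noise from non-fluorescent compounds; inactive = inhibition at or below 30%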). The note with it: bead-bound GRK2, FAM-aptamer displacement, at 10 µM, stronger effect = higher value.
Experiment [10] addresses Beta-2 adrenergic receptor (Homo sapiens) (UniProt P07550). The experiment in a line: agonist-induced loss of surface beta2AR – cell-based, FAP fluorogen, flow cytometry, validation set, pilot screen (AID 504459;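 active = percent response above 42, roughly 3 SD of non-fluorescent test compounds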;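 also: agonist-driven loss of surface beta2AR via internalization measured by FAP dye flow cytometry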). As to conditions: Am2.2-beta2AR cells, at 10 µM, stronger effect = higher value.
The target of experiment [11] is AP-2 complex subunit beta (Homo sapiens) (UniProt P63010). Description: beta-arrestin/AP2 interaction blockers – biochemical, validation set, GST-AP2 beads, flow cytometry, pilot screen (AID 504541;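 active = inhibition above 54%, about 3 SD of non-fluorescent compounds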;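 also: AP2 carries R879A mutation and is captured from E. coli lysate; bead-bound FITC arrestin peptide fluorescence measuring arrestin peptide binding to AP2; 0% = DMSO wells and 100% = excess unlabeled arrestin peptide control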). The note with it: FITC arrestin peptide, at 10 µM, stronger effect = higher value, AP2 beta2 appendage fragment, R879A mutant.
Experiment [12] is described as follows: cytosolic pH regulators acting via V-ATPase – S. cerevisiae, pHLuorin, HTS validation (AID 504600; in the data active = response above about 15%;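 also: plate controls were DMSO for no effect and reference compound for full effect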). As to conditions: V-ATPase proton transport, at 10 µM, stronger effect = higher value.
In experiment [13] the test system is anti-desmoglein-3 scFv antibody binding to human DSG3. The experiment in a line: blockers of pathogenic pemphigus antibody–desmoglein-3 binding – biochemical, validation compound set, bead-based, flow cytometry, pilot screen (AID 588368;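 active = binding below the plate cutoff, the plate median minus 3 SD, with a reading above zero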;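 also: signal is the median channel fluorescence of bead-bound GFP antibody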). As to conditions: Protein G beads, DSG3-Fc, scFv-GFP binding, at 10 µM, stronger effect = lower value.
Experiment [14] is described as follows: Nile Red efflux blockade in pump-expressing yeast – validation compound set, multiplex, phenotypic, pilot screen (AID 588506;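 active = efflux inhibition above 0.42, the validation set average plus 4 SD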;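 also: Nile Red retained in cells so higher fluorescence means more efflux inhibition; 0 = negative control wells and 1 = enniatin B 25 µM full block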). As to conditions: S. cerevisiae pump-expressing triplex, Nile Red efflux flow cytometry; at 10 µM; stronger effect = higher value; the pumps come from Candida albicans.
Experiment [15] concerns the target ATP-binding cassette sub-family B member 6 (Homo sapiens) (UniProt Q9NP58). Description: blockers of ABCB6-driven porphyrin uptake – K562-ABCB6 cells, flow cytometry, validation set, pilot screen (AID 588550;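 active = inhibition above the screen-wide mean plus 3 SD, about 51%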;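 also: 0% = DMSO wells and 100% = benzethonium chloride 70 µM positive control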). As to conditions: K562-ABCB6 porphyrin accumulation, 1 h, at 10 µM, stronger effect = higher value.
Experiment [16] is described as follows: AML differentiation inducers, ER-HoxA9 marrow cells – cell-based, GFP/MAC1 double positive, flow cytometry, validation set, primary screen (AID 588685).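 Also: compound exposure lasts four days before antibody staining and flow analysis; 0% = DMSO wells and 100% = 5 µM fulvestrant positive control.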 The note with it: stronger effect = higher value, normalized: vehicle 0, fulvestrant 100.

The term inhibition denotes the drop in the measured response relative to a control, in per cent.

Inconclusive results are not listed. Active and inactive are the calls of the source.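 The calls were made as follows, unless noted: active = differentiation response of at least 50%, scaled between solvent and reference control, from cells with both markers; inactive = the rest.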

ATP-binding cassette sub-family B member 6 (Homo sapiens), sequence (Q9NP58 whole entry, looked up): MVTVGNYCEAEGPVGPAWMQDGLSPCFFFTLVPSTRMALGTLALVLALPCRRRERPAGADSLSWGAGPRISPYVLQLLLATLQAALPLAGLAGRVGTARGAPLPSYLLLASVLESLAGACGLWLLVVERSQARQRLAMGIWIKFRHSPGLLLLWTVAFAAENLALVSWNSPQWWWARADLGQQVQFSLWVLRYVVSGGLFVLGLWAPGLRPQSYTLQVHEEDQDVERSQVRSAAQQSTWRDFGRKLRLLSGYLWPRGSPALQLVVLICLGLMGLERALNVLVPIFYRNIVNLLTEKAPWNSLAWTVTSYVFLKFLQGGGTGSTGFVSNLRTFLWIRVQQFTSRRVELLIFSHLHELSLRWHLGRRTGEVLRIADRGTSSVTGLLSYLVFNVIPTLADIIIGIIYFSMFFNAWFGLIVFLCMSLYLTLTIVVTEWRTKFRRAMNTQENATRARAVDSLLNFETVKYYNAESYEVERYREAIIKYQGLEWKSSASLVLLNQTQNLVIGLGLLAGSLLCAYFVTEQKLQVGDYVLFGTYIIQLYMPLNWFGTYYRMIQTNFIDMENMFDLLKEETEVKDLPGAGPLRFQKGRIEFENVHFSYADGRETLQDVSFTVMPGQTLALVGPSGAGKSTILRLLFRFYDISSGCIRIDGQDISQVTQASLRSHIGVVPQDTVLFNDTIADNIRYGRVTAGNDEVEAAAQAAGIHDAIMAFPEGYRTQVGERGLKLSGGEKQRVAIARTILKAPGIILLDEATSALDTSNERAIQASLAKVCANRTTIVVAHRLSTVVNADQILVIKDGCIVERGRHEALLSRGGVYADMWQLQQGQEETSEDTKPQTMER
Beta-adrenergic receptor kinase 1 (Homo sapiens), sequence (P25098 whole entry, looked up): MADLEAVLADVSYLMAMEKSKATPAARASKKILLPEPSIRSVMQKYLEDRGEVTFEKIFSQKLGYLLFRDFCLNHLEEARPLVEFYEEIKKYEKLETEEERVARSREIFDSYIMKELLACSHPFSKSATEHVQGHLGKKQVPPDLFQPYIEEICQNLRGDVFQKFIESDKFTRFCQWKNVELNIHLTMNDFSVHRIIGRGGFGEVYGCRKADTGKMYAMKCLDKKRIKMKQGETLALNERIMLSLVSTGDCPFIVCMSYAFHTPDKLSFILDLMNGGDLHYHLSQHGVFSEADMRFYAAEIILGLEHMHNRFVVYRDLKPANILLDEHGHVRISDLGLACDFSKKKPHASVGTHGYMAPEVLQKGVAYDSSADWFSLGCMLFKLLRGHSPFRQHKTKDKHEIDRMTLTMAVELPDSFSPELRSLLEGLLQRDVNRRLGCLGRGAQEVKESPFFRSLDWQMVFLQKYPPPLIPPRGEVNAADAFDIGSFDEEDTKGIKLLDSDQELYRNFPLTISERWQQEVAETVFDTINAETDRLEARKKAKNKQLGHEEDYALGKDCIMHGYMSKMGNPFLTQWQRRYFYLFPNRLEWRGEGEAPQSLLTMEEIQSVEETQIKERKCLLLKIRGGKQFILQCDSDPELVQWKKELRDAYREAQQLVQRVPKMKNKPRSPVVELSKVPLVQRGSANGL
AP-2 complex subunit beta (Homo sapiens), sequence (P63010 whole entry, looked up, the tested form may be a part, one chain of several): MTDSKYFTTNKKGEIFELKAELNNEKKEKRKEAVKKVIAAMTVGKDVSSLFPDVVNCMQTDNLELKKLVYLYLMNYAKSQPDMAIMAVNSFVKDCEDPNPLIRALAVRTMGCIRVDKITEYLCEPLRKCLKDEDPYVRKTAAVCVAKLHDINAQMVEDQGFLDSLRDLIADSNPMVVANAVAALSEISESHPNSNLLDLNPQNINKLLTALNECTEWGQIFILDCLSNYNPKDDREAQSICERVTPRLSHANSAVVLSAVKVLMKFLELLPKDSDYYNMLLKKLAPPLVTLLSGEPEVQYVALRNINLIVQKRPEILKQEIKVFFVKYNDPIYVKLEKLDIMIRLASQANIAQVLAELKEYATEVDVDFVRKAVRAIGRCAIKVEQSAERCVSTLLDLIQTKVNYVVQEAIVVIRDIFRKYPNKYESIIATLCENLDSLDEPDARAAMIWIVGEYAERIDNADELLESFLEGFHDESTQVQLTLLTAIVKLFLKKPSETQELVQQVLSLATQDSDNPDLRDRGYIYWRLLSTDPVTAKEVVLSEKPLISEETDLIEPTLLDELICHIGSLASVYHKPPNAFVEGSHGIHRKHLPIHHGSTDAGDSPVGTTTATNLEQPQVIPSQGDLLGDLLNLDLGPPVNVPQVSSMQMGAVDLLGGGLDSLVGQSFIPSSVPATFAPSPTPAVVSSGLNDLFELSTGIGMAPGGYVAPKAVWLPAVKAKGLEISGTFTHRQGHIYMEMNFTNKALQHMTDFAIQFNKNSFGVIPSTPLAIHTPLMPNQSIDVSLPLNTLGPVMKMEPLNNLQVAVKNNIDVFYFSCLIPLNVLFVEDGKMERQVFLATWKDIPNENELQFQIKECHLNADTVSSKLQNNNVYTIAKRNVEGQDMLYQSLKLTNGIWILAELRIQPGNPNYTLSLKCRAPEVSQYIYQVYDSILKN
Integrin beta-1 (Homo sapiens) + Integrin alpha-4 (Homo sapiens), sequence (P05556 whole entry, looked up): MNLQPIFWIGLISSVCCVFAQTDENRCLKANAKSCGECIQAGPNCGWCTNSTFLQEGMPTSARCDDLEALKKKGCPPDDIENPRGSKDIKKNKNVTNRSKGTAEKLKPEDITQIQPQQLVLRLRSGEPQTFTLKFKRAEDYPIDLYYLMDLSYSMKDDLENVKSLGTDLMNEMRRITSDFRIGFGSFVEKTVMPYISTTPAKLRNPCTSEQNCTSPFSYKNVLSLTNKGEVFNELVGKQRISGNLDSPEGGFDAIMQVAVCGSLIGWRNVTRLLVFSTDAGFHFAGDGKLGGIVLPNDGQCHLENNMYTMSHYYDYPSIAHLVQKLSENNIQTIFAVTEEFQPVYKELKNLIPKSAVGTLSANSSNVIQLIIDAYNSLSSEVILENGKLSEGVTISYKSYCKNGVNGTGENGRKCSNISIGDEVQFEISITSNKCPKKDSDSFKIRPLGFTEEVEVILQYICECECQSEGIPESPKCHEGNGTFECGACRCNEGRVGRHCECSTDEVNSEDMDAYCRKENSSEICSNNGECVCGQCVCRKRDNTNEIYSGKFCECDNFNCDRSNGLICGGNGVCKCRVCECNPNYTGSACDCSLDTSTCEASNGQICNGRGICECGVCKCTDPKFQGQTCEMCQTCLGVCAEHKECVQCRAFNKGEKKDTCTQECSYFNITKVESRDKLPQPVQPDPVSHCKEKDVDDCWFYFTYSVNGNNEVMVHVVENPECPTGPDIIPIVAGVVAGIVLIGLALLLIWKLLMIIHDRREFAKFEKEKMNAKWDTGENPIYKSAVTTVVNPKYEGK
Integrin beta-1 (Homo sapiens) + Integrin alpha-4 (Homo sapiens), sequence (P13612 whole entry, looked up): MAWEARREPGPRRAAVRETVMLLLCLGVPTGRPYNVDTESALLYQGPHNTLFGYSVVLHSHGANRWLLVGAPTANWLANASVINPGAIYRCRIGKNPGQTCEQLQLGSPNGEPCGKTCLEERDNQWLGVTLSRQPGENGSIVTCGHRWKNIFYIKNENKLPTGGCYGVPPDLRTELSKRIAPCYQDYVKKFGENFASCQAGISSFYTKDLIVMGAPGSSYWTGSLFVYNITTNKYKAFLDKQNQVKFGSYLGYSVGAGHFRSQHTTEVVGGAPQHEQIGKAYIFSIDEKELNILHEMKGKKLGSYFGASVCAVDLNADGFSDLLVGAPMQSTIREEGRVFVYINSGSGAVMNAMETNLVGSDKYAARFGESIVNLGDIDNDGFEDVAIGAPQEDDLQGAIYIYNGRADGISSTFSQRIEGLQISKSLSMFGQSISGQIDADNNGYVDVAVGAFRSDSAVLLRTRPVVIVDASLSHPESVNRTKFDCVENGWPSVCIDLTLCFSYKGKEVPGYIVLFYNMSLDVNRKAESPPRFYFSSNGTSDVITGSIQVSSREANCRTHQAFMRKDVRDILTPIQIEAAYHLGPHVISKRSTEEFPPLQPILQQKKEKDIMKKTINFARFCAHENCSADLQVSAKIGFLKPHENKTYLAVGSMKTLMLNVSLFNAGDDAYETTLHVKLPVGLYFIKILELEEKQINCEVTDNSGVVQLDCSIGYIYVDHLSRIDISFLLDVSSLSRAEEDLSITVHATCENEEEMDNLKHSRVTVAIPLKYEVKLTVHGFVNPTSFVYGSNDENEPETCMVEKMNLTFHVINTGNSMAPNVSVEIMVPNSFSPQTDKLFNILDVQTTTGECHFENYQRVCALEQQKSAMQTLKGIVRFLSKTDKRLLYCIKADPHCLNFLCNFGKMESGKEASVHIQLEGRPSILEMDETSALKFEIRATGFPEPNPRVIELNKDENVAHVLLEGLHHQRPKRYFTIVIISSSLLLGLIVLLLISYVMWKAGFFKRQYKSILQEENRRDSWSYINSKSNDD
Beta-2 adrenergic receptor (Homo sapiens), sequence (P07550 whole entry, looked up): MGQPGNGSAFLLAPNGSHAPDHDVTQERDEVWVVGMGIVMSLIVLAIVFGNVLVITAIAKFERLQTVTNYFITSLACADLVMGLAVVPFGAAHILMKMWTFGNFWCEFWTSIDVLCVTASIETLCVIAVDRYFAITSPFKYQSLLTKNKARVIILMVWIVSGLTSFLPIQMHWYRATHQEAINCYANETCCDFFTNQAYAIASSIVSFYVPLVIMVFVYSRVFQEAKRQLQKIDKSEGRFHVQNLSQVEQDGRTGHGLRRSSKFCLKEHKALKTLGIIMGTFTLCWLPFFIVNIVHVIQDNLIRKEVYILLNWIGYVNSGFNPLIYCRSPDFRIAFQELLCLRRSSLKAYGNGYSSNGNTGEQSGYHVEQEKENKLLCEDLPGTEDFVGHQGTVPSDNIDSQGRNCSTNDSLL

In the case of `Cc1ccc(S(=O)(=O)n2ccnc2)cc1C`, the percent of DMSO control GFP in experiment [1] was 98.4% (inactive). Moreover, the GFP response vs DMSO in experiment [2] is 112% (inactive); in experiment [4], 108% (inactive). Besides, in experiment [3], the percent response of DMSO control is 99.6% (inactive). Also, in experiment [5], the GFP response, % of DMSO was 121% (inactive). This compound displayed a double positive events in experiment [6] of 60.3%. In addition, the vesicle binding response in [6] was 160% (inactive). For the same compound, the inhibition in experiment [7] is 6.55% (inactive); in experiment [11], -13.3% (inactive); in experiment [15], 3% (inactive). Besides, in experiment [8], the superoxide response (% of plate) was 95.2% (inactive). In addition, the aptamer binding inhibition in [9] is 1% (inactive). The response in experiment [10] was -20.5% (inactive); in experiment [12] it was 1.99% (inactive). Further, the binding (% of control) in experiment [13] was 102% (inactive). Moreover, the efflux inhibition (fraction of control) in experiment [14] is -0.09 (inactive). Besides, the differentiation response in experiment [16] was -2.03% (inactive).
With `COc1ccc(C2=C(CN(C)C)C(c3ccccc3)c3ccccc3O2)cc1` (stereo not drawn), in experiment [1], the percent of DMSO control GFP is 102% (inactive). The results for the GFP response vs DMSO in [2] and in experiment [4] were 105% (inactive) and 92% (inactive), respectively. Further, the percent response of DMSO control in [3] was 96.6% (inactive). In addition, the GFP response, % of DMSO in experiment [5] was 99.7% (inactive). This compound gave a double positive events in experiment [6] of 61.4%. In experiment [6], the vesicle binding response was 6270% (inactive). The results for the inhibition in experiment [7], in experiment [11] and in [15] were 3.7% (inactive), 12.1% (inactive) and 7% (inactive), respectively. Also, the superoxide response (% of plate) in experiment [8] was 102% (inactive). Besides, the aptamer binding inhibition in experiment [9] is -2% (inactive). The figures for the response in experiment [10] and in experiment [12] were 10.4% (inactive) and -5.6% (inactive), respectively. Also, the binding (% of control) in experiment [13] was 104% (inactive). Also, in [14], the efflux inhibition (fraction of control) was -0.14 (inactive). For the same compound, the differentiation response in experiment [16] is 0.24% (inactive).
On to `S=C(NCc1ccccc1)NCc1cccc(CNC(=S)NCc2ccccc2)c1`, for which the percent of DMSO control GFP in experiment [1] was 105% (inactive). Further, the GFP response vs DMSO in experiment [2] is 98.6% (inactive); in experiment [4], 108% (inactive). In experiment [3], the percent response of DMSO control was 93.8% (inactive). For the same compound, the GFP response, % of DMSO in experiment [5] is 120% (inactive). The double positive events in experiment [6] is 62.4%. For the same compound, the vesicle binding response in [6] is 205% (inactive). For the same compound, the inhibition was 9.1% (inactive) in experiment [7], 2.64% (inactive) in [11] and 2% (inactive) in [15]. In [8], the superoxide response (% of plate) was 81.9% (inactive). Moreover, in experiment [9], the aptamer binding inhibition was -2% (inactive). The response in [10] was -21.3% (inactive); in [12], -2.61% (inactive). In addition, the binding (% of control) in [13] is 100% (inactive). In addition, the efflux inhibition (fraction of control) in [14] is 0.33 (inactive). Further, the differentiation response in [16] was 1.91% (inactive).
Consider `Cn1cc(C2N3CC4(C)CN2CC(C)(C3)C4=O)c2ccccc21` (stereo not drawn), for which the percent of DMSO control GFP in experiment [1] was 102% (inactive). The GFP response vs DMSO in experiment [2] is 107% (inactive); in experiment [4], 94% (inactive). Moreover, in experiment [3], the percent response of DMSO control is 98.9% (inactive). The GFP response, % of DMSO in experiment [5] was 104% (inactive). The compound also gave a double positive events in experiment [6] of 50.6%. The vesicle binding response in experiment [6] is 485% (inactive). The inhibition in experiment [7] is 0.58% (inactive); in experiment [11], -3.74% (inactive); in experiment [15], -4% (inactive). The superoxide response (% of plate) in experiment [8] is 101% (inactive). Further, the aptamer binding inhibition in [9] was 2% (inactive). Also, the response is -3.83% (inactive) in experiment [10] and -6.53% (inactive) in experiment [12]. Moreover, in experiment [13], the binding (% of control) was 95.1% (inactive). The efflux inhibition (fraction of control) in [14] is -0.01 (inactive). In [16], the differentiation response was -7.57% (inactive).
